# Results: PubChem BioAssay (EPA / NIEHS)
# Activity calls are given as the source filed them. The calls were made as follows: active = hit-call score of the fitted dose curve at least 0.9, where 1 is the maximum; inactive = score below 0.9.
# Read-out: Intercellular Adhesion Molecule 1 (ICAM1), ICAM1 (gene 3383)
# Assay: BSK_KF3CT_ICAM1: BioMAP Diversity Plus: KF3CT Assay for Intercellular Adhesion Molecule 1 (ICAM1) Biomarker Activity (AID 2283067)
# Details: primary human keratinocytes with fibroblasts; actives raise or lower the signal
# In short: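 Human keratinocyte–foreskin fibroblast co-culture was treated for 24 h. Cell-surface ICAM-1 was quantified by ELISA, fitted bidirectionally relative to DMSO. Cytotoxicity was checked in parallel cultures by SRB total-protein staining.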
SMILES,outcome,AC50
NC(=O)N(O)[C@@H]1COc2cc(OCc3ccccc3)ccc21,inactive,–
c1ccc(C(O[C@@H]2CCCN(CCc3ccc4c(c3)OCO4)C2)c2ccccc2)cc1,inactive,–
CCCOc1ccc(S(=O)(=O)N2CCN(CC)CC2)cc1-c1nc2c(CC)n(Cc3ccccn3)nc2c(=O)[nH]1,inactive,–
CCCCOC(=O)c1ccccc1,inactive,–
COS(C)(=O)=O,inactive,–
NNC(=O)c1ccncc1,inactive,–
CCCCC(CC)C(=O)OCCOCCOCCOC(=O)C(CC)CCCC (centres undefined),inactive,–
O=S(=O)(O)c1ccc(N=Nc2c(O)ccc3cc(S(=O)(=O)O)ccc23)cc1,inactive,–
Cn1c(=O)c2[nH]cnc2n(C)c1=O,inactive,–
CCN(CC)C(=S)SSC(=S)N(CC)CC,–,13.5 µM (active)
OC[C@H]1O[C@@H]2O[C@H]3[C@H](O)[C@@H](O)[C@@H](O[C@H]4[C@H](O)[C@@H](O)[C@@H](O[C@H]5[C@H](O)[C@@H](O)[C@@H](O[C@H]6[C@H](O)[C@@H](O)[C@@H](O[C@H]7[C@H](O)[C@@H](O)[C@@H](O[C@H]1[C@H](O)[C@H]2O)O[C@@H]7CO)O[C@@H]6CO)O[C@@H]5CO)O[C@@H]4CO)O[C@@H]3CO,inactive,–
OC(CCl)CCl,inactive,–
C=CCc1cc(S(=O)(=O)c2ccc(O)c(CC=C)c2)ccc1O,–,23.7 µM (active)
c1ccc2c(c1)-c1cccc3c1c-2cc1ccccc13,inactive,–
CCCC(CCC)C(=O)O,inactive,–
CC1(C)C(=O)N(Cl)C(=O)N1Cl,inactive,–
Cc1ccc(S(=O)(=O)NC(=O)NN2CCCCCC2)cc1,inactive,–
COc1cc2c(c(OC)c1OC)-c1ccc(OC)c(=O)cc1[C@@H](NC(C)=O)CC2,inactive,–
Cc1cccc(O)c1C,inactive,–
C[C@@H](Oc1ccc(CNC(=O)c2cccnc2Oc2ccc3c(c2)OCO3)c(F)c1)C(=O)O,inactive,–
CCCCCCCCN(C)C,inactive,–
NCC(F)(F)C(F)(F)C(F)(F)C(F)(F)F,inactive,–
NC(=O)NN=Cc1ccc([N+](=O)[O-])o1,inactive,–
Cc1ncc([C@@H](CCCCCCc2ccc3c(n2)NCCC3)CC(=O)O)cn1,inactive,–
Cn1cc[nH]c1=S,inactive,–
OC(O)(C(F)C(O)(O)C(F)(F)F)C(F)(F)F,inactive,–
CCCCCCCCCCCCCCCCOS(=O)(=O)O,–,14.9 µM (active)
c1ccc2ncccc2c1,inactive,–

# Read-out: Interferon-gamma inducible Protein 10 (IP10), CXCL10 (gene 3627)
# Assay: BSK_KF3CT_IP10: BioMAP Diversity Plus: KF3CT Assay for Interferon-gamma inducible Protein 10 (IP10) Biomarker Activity (AID 2283068)
# Details: primary human keratinocytes with fibroblasts; actives raise or lower the signal
# In short: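 ELISA read-out of IP-10 after 24 h chemical dosing of human skin primary co-culture (keratinocytes, foreskin fibroblasts). Gain or loss of signal relative to DMSO, bidirectional curve fit.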
SMILES,outcome,AC50
NC(=O)N(O)[C@@H]1COc2cc(OCc3ccccc3)ccc21,inactive,–
c1ccc(C(O[C@@H]2CCCN(CCc3ccc4c(c3)OCO4)C2)c2ccccc2)cc1,inactive,–
CCCOc1ccc(S(=O)(=O)N2CCN(CC)CC2)cc1-c1nc2c(CC)n(Cc3ccccn3)nc2c(=O)[nH]1,inactive,–
CCCCOC(=O)c1ccccc1,inactive,–
COS(C)(=O)=O,inactive,–
NNC(=O)c1ccncc1,inactive,–
CCCCC(CC)C(=O)OCCOCCOCCOC(=O)C(CC)CCCC (centres undefined),inactive,–
O=S(=O)(O)c1ccc(N=Nc2c(O)ccc3cc(S(=O)(=O)O)ccc23)cc1,inactive,–
Cn1c(=O)c2[nH]cnc2n(C)c1=O,inactive,–
CCN(CC)C(=S)SSC(=S)N(CC)CC,–,9.46 µM (active)
OC[C@H]1O[C@@H]2O[C@H]3[C@H](O)[C@@H](O)[C@@H](O[C@H]4[C@H](O)[C@@H](O)[C@@H](O[C@H]5[C@H](O)[C@@H](O)[C@@H](O[C@H]6[C@H](O)[C@@H](O)[C@@H](O[C@H]7[C@H](O)[C@@H](O)[C@@H](O[C@H]1[C@H](O)[C@H]2O)O[C@@H]7CO)O[C@@H]6CO)O[C@@H]5CO)O[C@@H]4CO)O[C@@H]3CO,inactive,–
OC(CCl)CCl,inactive,–
C=CCc1cc(S(=O)(=O)c2ccc(O)c(CC=C)c2)ccc1O,–,13.8 µM (active)
c1ccc2c(c1)-c1cccc3c1c-2cc1ccccc13,inactive,–
CCCC(CCC)C(=O)O,inactive,–
CC1(C)C(=O)N(Cl)C(=O)N1Cl,inactive,–
Cc1ccc(S(=O)(=O)NC(=O)NN2CCCCCC2)cc1,inactive,–
COc1cc2c(c(OC)c1OC)-c1ccc(OC)c(=O)cc1[C@@H](NC(C)=O)CC2,inactive,–
Cc1cccc(O)c1C,inactive,–
C[C@@H](Oc1ccc(CNC(=O)c2cccnc2Oc2ccc3c(c2)OCO3)c(F)c1)C(=O)O,inactive,–
CCCCCCCCN(C)C,inactive,–
NCC(F)(F)C(F)(F)C(F)(F)C(F)(F)F,inactive,–
NC(=O)NN=Cc1ccc([N+](=O)[O-])o1,inactive,–
Cc1ncc([C@@H](CCCCCCc2ccc3c(n2)NCCC3)CC(=O)O)cn1,inactive,–
Cn1cc[nH]c1=S,inactive,–
OC(O)(C(F)C(O)(O)C(F)(F)F)C(F)(F)F,inactive,–
CCCCCCCCCCCCCCCCOS(=O)(=O)O,–,11.9 µM (active)
c1ccc2ncccc2c1,inactive,–

# Read-out: not listed separately
# Assay: BSK_KF3CT_SRB: Viability Assessment in the BioMAP Diversity Plus: KF3CT Assay (AID 2283069);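 also: total protein by sulforhodamine B staining as a cytotoxicity measure; read 24 h after compound addition; fitted for both signal gain and loss against DMSO baseline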
# Details: primary human keratinocytes with fibroblasts
# In short: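 Cytotoxicity was gauged by SRB staining (0.1% SRB, 10% TCA fixation, 560 nm) of parallel cultures at 24 h. The cells were primary human skin keratinocytes co-cultured with fibroblasts, and activity was fitted in both directions against DMSO.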
SMILES,outcome,AC50
NC(=O)N(O)[C@@H]1COc2cc(OCc3ccccc3)ccc21,inactive,–
c1ccc(C(O[C@@H]2CCCN(CCc3ccc4c(c3)OCO4)C2)c2ccccc2)cc1,inactive,–
CCCOc1ccc(S(=O)(=O)N2CCN(CC)CC2)cc1-c1nc2c(CC)n(Cc3ccccn3)nc2c(=O)[nH]1,inactive,–
CCCCOC(=O)c1ccccc1,inactive,–
COS(C)(=O)=O,inactive,–
NNC(=O)c1ccncc1,inactive,–
CCCCC(CC)C(=O)OCCOCCOCCOC(=O)C(CC)CCCC (centres undefined),inactive,–
O=S(=O)(O)c1ccc(N=Nc2c(O)ccc3cc(S(=O)(=O)O)ccc23)cc1,inactive,–
Cn1c(=O)c2[nH]cnc2n(C)c1=O,inactive,–
CCN(CC)C(=S)SSC(=S)N(CC)CC,–,9.96 µM (active)
OC[C@H]1O[C@@H]2O[C@H]3[C@H](O)[C@@H](O)[C@@H](O[C@H]4[C@H](O)[C@@H](O)[C@@H](O[C@H]5[C@H](O)[C@@H](O)[C@@H](O[C@H]6[C@H](O)[C@@H](O)[C@@H](O[C@H]7[C@H](O)[C@@H](O)[C@@H](O[C@H]1[C@H](O)[C@H]2O)O[C@@H]7CO)O[C@@H]6CO)O[C@@H]5CO)O[C@@H]4CO)O[C@@H]3CO,inactive,–
OC(CCl)CCl,inactive,–
C=CCc1cc(S(=O)(=O)c2ccc(O)c(CC=C)c2)ccc1O,–,26.5 µM (active)
c1ccc2c(c1)-c1cccc3c1c-2cc1ccccc13,inactive,–
CCCC(CCC)C(=O)O,inactive,–
CC1(C)C(=O)N(Cl)C(=O)N1Cl,inactive,–
Cc1ccc(S(=O)(=O)NC(=O)NN2CCCCCC2)cc1,inactive,–
COc1cc2c(c(OC)c1OC)-c1ccc(OC)c(=O)cc1[C@@H](NC(C)=O)CC2,inactive,–
Cc1cccc(O)c1C,inactive,–
C[C@@H](Oc1ccc(CNC(=O)c2cccnc2Oc2ccc3c(c2)OCO3)c(F)c1)C(=O)O,inactive,–
CCCCCCCCN(C)C,inactive,–
NCC(F)(F)C(F)(F)C(F)(F)C(F)(F)F,inactive,–
NC(=O)NN=Cc1ccc([N+](=O)[O-])o1,inactive,–
Cc1ncc([C@@H](CCCCCCc2ccc3c(n2)NCCC3)CC(=O)O)cn1,inactive,–
Cn1cc[nH]c1=S,inactive,–
OC(O)(C(F)C(O)(O)C(F)(F)F)C(F)(F)F,inactive,–
CCCCCCCCCCCCCCCCOS(=O)(=O)O,–,15.8 µM (active)
c1ccc2ncccc2c1,inactive,–
